# Screening results deposited in PubChem BioAssay by The Scripps Research Institute Molecular Screening Center.
# hgDAF-12 ag = H. glycines DAF-12 receptor agonists, primary screen, cell-based, luminescence, HEK293, GAL4 fusion, UAS-luciferase | Nuclear hormone receptor DAF-12 (Heterodera glycines), GAL4 fusion | HEK293 GAL4-hgDAF12 UAS-luciferase reporter, agonist luminescence; normalized to butyrate control | activation, % at 6.8 µM | 370,000 compounds, 1.8% hits | AID 687014, 2013;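 active = activation above a cutoff set at the mean of all screened compounds plus 3 SD, cut at about 10% in these data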;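 also: 0% = DMSO wells and 100% = sodium butyrate wells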
# ssDAF12 agonist = S. stercoralis DAF-12 nuclear receptor activators, primary screen, cell-based, luminescence, HEK293, GRIP1 co-expression, lit1-tk-luc; Nuclear hormone receptor DAF-12 (Strongyloides stercoralis); HEK293 ssDAF-12/GRIP1 lit1-tk-luc reporter; % of 3 µM dafachronic acid response; 370,000 compounds, 1% hits; activation, % at 6.8 µM; AID 652126, 2013;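 active = activation above the mean over all tested compounds plus 3 SD, cut at about 0.9% in these data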;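 also: 0% = DMSO-only wells and 100% = 3 µM delta7-dafachronic acid wells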
# hcDAF-12 act = H. contortus DAF-12 nuclear receptor activators, primary screen, cell-based, luminescence, HEK293, lit1-tk-luc reporter; 370,000 compounds, 1.4% hits; HEK293 hcDAF-12 lit1-tk-luc reporter; 0% DMSO, 100% Δ7-dafachronic acid; AID 652067, 2013; activation, % at 6.8 µM;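 active = activation above the mean of all tested compounds plus 3 SD, cut at about 5.5% in these data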;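 also: 100% = response to 3 µM Δ7-dafachronic acid high control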
# DAX1 inh-1 = DAX1 (NR0B1) inhibitors, primary screen, cell-based, HEK293, Gal4-DAX1, luciferase luminescence; Nuclear receptor subfamily 0 group B member 1 (Homo sapiens), P51843; HEK293 Gal4-DAX1 luciferase reporter; inhibition, % at 6.75 µM; 340,000 compounds, 0.99% hits; AID 504766, 2011;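 active = inhibition above the mean over all tested compounds plus 3 SD, cut at about 4.2% in these data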;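 also: 0% = DAX1-transfected cells with DMSO and 100% = empty-vector control cells with DMSO; inhibition shows as a rise in luminescence from relieved DAX1 repression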
# Target sequence (P51843 207-470 limits assumed): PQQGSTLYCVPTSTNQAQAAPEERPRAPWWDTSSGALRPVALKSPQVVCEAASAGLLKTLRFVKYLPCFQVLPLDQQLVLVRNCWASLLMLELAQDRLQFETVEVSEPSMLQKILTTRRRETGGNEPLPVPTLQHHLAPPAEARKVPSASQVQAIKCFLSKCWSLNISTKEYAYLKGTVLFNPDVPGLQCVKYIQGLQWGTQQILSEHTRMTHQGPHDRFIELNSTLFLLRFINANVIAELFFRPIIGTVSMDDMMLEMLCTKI
# AHR act = AHR activators, primary screen, cell-based, luminescence, luciferase reporter, human; AHR-responsive luciferase reporter cells; activation, % at 5 µM; 320,000 compounds, 2.5% hits; in the data active = activation above about 47%;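 also: 0% = vehicle wells and 100% = reference agonist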
# DAX1 inh-2 = DAX1 (NR0B1) inhibitors on StAR promoter, primary screen, cell-based, luminescence, SF-1 (NR5A1), full-length DAX-1; inhibition, % at 6.8 µM; HEK293T StAR-luciferase reporter, SF-1/DAX-1 repression relief; 370,000 compounds, 1.1% hits;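 active = inhibition above the mean over all tested compounds plus 3 SD, cut at about 3.6% in these data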;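 also: 0% = DAX-1 cells with DMSO and 100% = cells lacking DAX-1 with DMSO; higher inhibition means more luminescence from relief of DAX-1 repression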
# The depositor's hits bear a star; / = no result shown. Most compounds without a hit are left out; they make up all but 5.7% or so of the library.
SMILES,hgDAF-12 ag,ssDAF12 agonist,hcDAF-12 act,DAX1 inh-1,AHR act,DAX1 inh-2
Cc1ccccc1OCc1nnc2n1CC(C)S2 (centres undefined),3,0,1,4.6*,1,-1
CCc1ccc2c(c1)/C(=N/N(C)C(=S)NC)C(=O)N2,4,-1,6.4*,0,43,2
O=C(NN=C1CCN(Cc2ccccc2)CC1)c1cc2ccccc2cc1O,1,-1,0,0,9,0
CC(C)(C)NC(=O)Cn1c(SCC(=O)NC2CC2)nc2ccccc21,-2,0,-1,4.7*,0,0
O=C(Nc1ccc(C(F)(F)F)cc1)c1cccnc1N1CCOCC1,-2,0,0,-1,61*,0
CC(C)N(C)C1CCN(C(=O)Nc2ccc(Cl)cc2)CC1,-2,0,-2,-1,1,0
CO/N=C/c1c(-c2ccccc2)nn(C)c1Cl,2,-1,0,-1,5,0
COc1ccc(NC(=O)O/N=C/c2ccccc2)cc1,11*,-1,2,3,1,1
CC1(C)Cc2c(sc(NC(=O)Nc3ccccc3)c2C(N)=O)CO1,11*,0,3,5.1*,33,1
COc1ccccc1-c1nc(C#N)c(NCCCn2ccnc2)o1,-1,-2,-3,2,70*,0
COc1ccc2c(=O)c3c(=O)n(-c4ccc(C)cc4)c(-c4ccccc4)nc3oc2c1,/,/,/,/,1,/
CNC(=S)N(Cc1ccco1)Cc1cc2cc3c(cc2[nH]c1=O)OCCO3,1,-1,-1,0,37,0
N#Cc1ccc(C(=O)Nc2cccc3ncccc23)c(F)c1,1,-2,-1,-2,-3,-1
COCC(=O)N1CCCc2ccccc21,4,0,6.3*,0,17,0
Cn1c(=NC(=O)C2=NNC(=O)CC2)sc2ccccc21,1,-2,-1,0,2,1
CC1(c2cccc(Br)c2)NC(=O)N(CC(=O)Nc2cccnc2Cl)C1=O (centres undefined),1,-1,1,-1,-3,3.7*
Cc1ccccc1NC(=O)c1onc2c1CCCC2,10,0,3,3,6,2
Cc1ccc(Cc2c(-c3ccccc3)nc3cc(C)ccn23)cc1,11*,1.3*,4,2,/,3
O=C(O)CNS(=O)(=O)c1ccc2[nH]c(=O)c(=O)[nH]c2c1,0,-1,-1,0,1,0
CNc1cccc(-c2ccc(C(C)=O)s2)n1,10,-1,0,/,/,4.0*
O=C(C[C@H]1C[C@H](C(=O)N2CCOCC2)[C@@]2(CCC3CCCC3)c3[nH]c4cc(-c5ccco5)ccc4c3CCN2C1=O)NCCN1CCOCC1,-6,-1,-2,0,/,3.7*
CCOC(=O)CC(=O)CSc1nc2c(cc1C#N)CCCCC2,11*,1,5,1,7,3
COc1cccc(NC(=O)CCc2c(C)nc3nc(CNC(=O)c4cccc(F)c4)nn3c2C)c1,1,-1,-2,0,3,0
CC(=O)Nc1ccc(C(=O)Nc2nc(-c3ccccn3)cs2)cc1,5,-1,3,0,16,0
Cc1ccc(C(=O)Nc2cc(Cl)ccc2OC(=O)c2ccc(C)cc2)cc1,8,0,5,/,53*,2
SMILES,hgDAF-12 ag,ssDAF12 agonist,hcDAF-12 act,DAX1 inh-1,AHR act,DAX1 inh-2
O=C(NNS(=O)(=O)c1ccccc1[N+](=O)[O-])c1cccc(Cl)c1,-2,1.1*,-1,-1,4,0
COc1cccc(CNC(=O)CCNC(=O)Cn2ccc3ccccc3c2=O)c1,0,-1,-3,0,-4,0
CCn1cc(C(=O)NCCCN2CCC(C)CC2)c(=O)c2cc(S(=O)(=O)N3CCOCC3)ccc21,0,-1,4,1,1,3.7*
COc1ccc(-c2cc3ncnc(Cl)c3s2)cc1,11*,0,4,1,9,1
COc1cc(CN2CCC(Cc3ccccc3)CC2)cc(OC)c1OC,1,-2,-1,5.1*,/,0
COc1ccc(NC(=O)C2CC(c3ccc(Cl)cc3)=NO2)cc1 (centres undefined),0,-1,-1,0,1,1
O=C1OC(/C=C/c2ccccc2)=NC/1=C\c1cccnc1,-1,-1,-4,0,3,0
CCCC(C(=O)NCC1CCCO1)N(C(=O)CNS(=O)(=O)c1ccccc1)c1ccc(F)cc1 (centres undefined),-1,-1,-2,4.6*,-2,0
O=C(Cn1cc(C(F)(F)F)ccc1=O)N1CCc2ccccc2C1,2,1.0*,-2,1,-1,2
CCCOc1ccc(C(=O)CCNc2ccc(C)c(Cl)c2)cc1,-2,0,1,0,4,0
CN(Cc1ccccc1)c1oc(-c2ccco2)nc1C#N,-1,-1,0,1,-7,0
O=C(c1ccco1)N1CCN(C(=O)c2ccc(COc3ccc(Cl)cc3Cl)o2)CC1,-1,-2,-2,-1,-1,-1
Cc1c(C(C)(C(=O)O)c2c(C)n(C)c3ccccc23)c2ccccc2n1C,3,0,5.7*,/,22,0
Cc1ccc(S(=O)(=O)Nc2cc3c(C(=O)Nc4ccccc4)c(C)oc3c3ccccc23)cc1,-2,-1,1,-1,64*,-1
Cc1ccc(-n2nc3c(c2NC(=O)/C=C\c2ccc4c(c2)OCO4)CSC3)cc1,0,-1,2,0,16,-1
CC(=O)NC(=S)Nc1sc2c(c1C#N)CCCCC2,12*,0,3,2,/,2
CCCCCC1=CCC/C1=N\NC(=O)c1ccc2c(c1)OCO2,12*,-2,0,0,27,1
COc1ccc(-c2nnc3ccc(SCC(=O)Nc4nc5ccccc5s4)nn23)cc1OC,11*,-1,0,0,25,-1
CSc1nc(O)c(C(c2cccc([N+](=O)[O-])c2)c2c(O)nc(SC)[nH]c2=O)c(=O)[nH]1,0,1,6.0*,1,0,-1
CCCCCCCc1ccc(-c2ccc(O)cc2)nc1,12*,-1,2,0,-2,1
NC1=C(Br)C(=O)c2ncccc2C1=O,-19,-3,-7,-7,/,-6
